{"source": "the supplement of paper PMC11417369", "note": "In all, about 25,000 sequences were measured (“ln(normalized median fluorescence intensity)”: median about 7.1, highest 2% from about 10 on). Shown is part of a subset that was picked to be rich in the highest values."}
{"test_system": "PfSIP2 AP2 domain 1 (GST-tagged)", "assay": "gcPBM binding intensity (ln(normalized median fluorescence intensity)); higher = stronger DNA binding", "procedure,_shortened": "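After 1 h on an Agilent 4 × 180k array of primer-extended double-stranded 36-bp intergenic genomic probes and negative controls, bound GST-tagged P. falciparum DNA-binding domains were detected with Alexa488 anti-GST antibody and scanned at 488 nm. The domains had been expressed in E. coli, and binding took place in 1× PBS with 1% milk, 0.2 mg/ml BSA, 0.5% salmon testes DNA and 0.03% Triton X-100. Binding intensity is the highest Masliner-normalised natural-log median intensity across replicate spots of either probe orientation.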"}
{"sequence": "ATATTTCATTTTTGTACACACAACGTTGGAGGGTTT [CACACA_site3043]", "gcPBM binding intensity (ln)": 7.18}
{"sequence": "AGAAATGAAATATACACACATACATATATACATATA [CACACA_site4033]", "gcPBM binding intensity (ln)": 7.21}
{"sequence": "TGTGCACGCATATACACACACAAATACAATGATAAA [CACACA_site6656]", "gcPBM binding intensity (ln)": 10.6}
{"sequence": "TTTAATATTATTATTTTACACACTTTTTTCCTTTTA [CACACA_site8780]", "gcPBM binding intensity (ln)": 6.64}
{"sequence": "ATAAAATATATATGCACACACATATATATTTCATAC [CACACA_site3547]", "gcPBM binding intensity (ln)": 7.24}
{"sequence": "TATGGGTTTATATAGGTGCAATATATGTATATATAA", "gcPBM binding intensity (ln)": 10.2}
{"sequence": "AAAATGTATATTGGCGCATGTAAACAAATACTATAC [TGCATGCA_site385]", "gcPBM binding intensity (ln)": 7.13}
{"sequence": "TATACAGATAAATACACACACACATATATATATATA [CACACA_site4845]", "gcPBM binding intensity (ln)": 9.39}
{"sequence": "AAGAAAATATAAAATGCACACTATAAATTGTATATA [CACACA_site7928]", "gcPBM binding intensity (ln)": 7.84}
{"sequence": "ATATATTTTATATAGTGTACTTTAATTTTTTTTTTT [XGTACX_site5550]", "gcPBM binding intensity (ln)": 6.83}
{"sequence": "ACGGAAAAAGAAAAGGTGCATATGGACACAATATAT", "gcPBM binding intensity (ln)": 11.3}
{"sequence": "TATTTTATCATTTGCACACGCACACCGACATAAAAA [CACACA_site4348]", "gcPBM binding intensity (ln)": 7.71}
{"sequence": "TGTATAATATTTGGTGCACACAAATTAACAACTGTT [CACACA_site9245]", "gcPBM binding intensity (ln)": 11.4}
{"sequence": "TATACATATATTATATGTACATATATATATAATATA [XGTACX_site2942]", "gcPBM binding intensity (ln)": 7.26}
{"sequence": "CTTTCATATGTTTTAACACACACGCATATATTATAG [CACACA_site7033]", "gcPBM binding intensity (ln)": 7.08}
{"sequence": "ATTATAAATATCAGTGCACACATTTCTACGCAAAGT [CACACA_site4420]", "gcPBM binding intensity (ln)": 10.4}
{"sequence": "AAAAAAAAAAAAAAAGGTACAGTAAAAAATTCCTCT [XGTACX_site5947]", "gcPBM binding intensity (ln)": 7.41}
{"sequence": "TAATATAATCTGAGTGCACACAAATAAATAAACATA [CACACA_site8032]", "gcPBM binding intensity (ln)": 10.3}
{"sequence": "TCTTTTTTAAATAAAAGTACAAAAAAAAATAAAAAA [XGTACX_site2670]", "gcPBM binding intensity (ln)": 6.93}
{"sequence": "TTTAATTGATAATGAAGACAATTATATGCATCCAAA [TGCATGCA_negctrl_site138]", "gcPBM binding intensity (ln)": 6.79}
{"sequence": "ATTCACAAATATATGGTGCATAATATATATATATAT [GTGCAC_site9674]", "gcPBM binding intensity (ln)": 10.6}
{"sequence": "TGTAATATATGTATTGCACACCTATAACCATTATTT [CACACA_site8422]", "gcPBM binding intensity (ln)": 7.17}
{"sequence": "TTATCATTTGCCATTGTGCACTTATATGCTCACATT", "gcPBM binding intensity (ln)": 10.2}
{"sequence": "ATTAATTTTATATATGCACACAAAATATGTTCATAT [CACACA_site9350]", "gcPBM binding intensity (ln)": 7.13}
{"sequence": "ATTCTTTTTTTTTGGAAATGTATTTTTATGTTTTGT [TGCATGCA_negctrl_site426]", "gcPBM binding intensity (ln)": 6.73}
{"sequence": "GTATGAAAAAAAATATGTACACATATATATTTGGTA [XGTACX_site6309]", "gcPBM binding intensity (ln)": 7.07}
{"sequence": "GAAATAAAAAGAAATGCATGTAATTTTTTTTTTTTT [TGCATGCA_site928]", "gcPBM binding intensity (ln)": 6.71}
{"sequence": "ATAATGAAAACAAGCACACATACATAAAATAAAATA [CACACA_site3257]", "gcPBM binding intensity (ln)": 7.04}
{"sequence": "TTAATTTATAAAAACACACACAGGTAAAAAGGTGCA [CACACA_site1177]", "gcPBM binding intensity (ln)": 9.31}
{"sequence": "TTCTCCTAATAGTTAGTGCACTACATAACTAAGAAA", "gcPBM binding intensity (ln)": 10.8}
{"sequence": "ATATAAATTTTTTATGAACACACAAATACAGACACT [CACACA_site8848]", "gcPBM binding intensity (ln)": 7.37}
{"sequence": "TACGTCTTTTTTTTGGTGCATAATTTTTTTGTACAA", "gcPBM binding intensity (ln)": 10.9}
{"sequence": "CATTTATATAAAGAATGTACACACAGAAATGCACAC [XGTACX_site4718]", "gcPBM binding intensity (ln)": 8.37}
{"sequence": "TATGTAATAAATAGTACACACACACCGATATATATA [CACACA_site8389]", "gcPBM binding intensity (ln)": 7.46}
{"sequence": "ATATATATTATATGCACACTAATAAGACTATTTAAA [CACACA_site3554]", "gcPBM binding intensity (ln)": 9.68}
{"sequence": "TAAGAAATAAATAGTACACACATAGACACCCACCCA [CACACA_site8429]", "gcPBM binding intensity (ln)": 7.39}
{"sequence": "AAAAAAAAAAAAAACACACACACACGCACATATACA [CACACA_site7288]", "gcPBM binding intensity (ln)": 7.66}
{"sequence": "TTGATTTCATTTTAAGTGCATAACTAATATTATATA [GTGCAC_site9713]", "gcPBM binding intensity (ln)": 8.07}
{"sequence": "GAAAATTTAAAAAGAGTGCATTATATGTTTGAATAT [GTGCAC_site9564]", "gcPBM binding intensity (ln)": 9.18}
{"sequence": "AAAAAAATAAGGTGCACACAAAAAAAAAAAAAAAAA [CACACA_site812]", "gcPBM binding intensity (ln)": 12.4}
{"sequence": "GAATAAAGGAGAGGCACACATATATATATATATATA [CACACA_site2452]", "gcPBM binding intensity (ln)": 9.61}
{"sequence": "CATATTCCCCCCCACACACACACACCCATACATACC [CACACA_site2303]", "gcPBM binding intensity (ln)": 10.2}
{"sequence": "CTTCTTATTTTCTAATGTACGTACAAATCATTTATA [XGTACX_site2176]", "gcPBM binding intensity (ln)": 8}
{"sequence": "AATATATGGTTTCATGATATTAAATTCAAAATAATG [CACACA_negctrl_site318]", "gcPBM binding intensity (ln)": 6.75}
{"sequence": "ATATATATTAATATTTGTACATAAAATTATTTCAAT [XGTACX_site5364]", "gcPBM binding intensity (ln)": 7.14}
